Compounds with a hit are over-represented: about 0.92% of the library has one in this group of screens.
RecA intein inh – Mtb RecA intein splicing inhibitors, primary screen, biochemical, fluorescence, HTS. Protein RecA (Mycobacterium tuberculosis (strain ATCC 25618 / H37Rv)), P9WHJ3. 0.75% of 290,000 active. inhibition, % (concentration not given with the values). cell-free RecA intein splicing. AID 2221, 2009; in the data active = inhibition above about 30%;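 also: 0% = vehicle wells and 100% = reference inhibitor control wells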
Target sequence (P9WHJ3 whole entry, looked up): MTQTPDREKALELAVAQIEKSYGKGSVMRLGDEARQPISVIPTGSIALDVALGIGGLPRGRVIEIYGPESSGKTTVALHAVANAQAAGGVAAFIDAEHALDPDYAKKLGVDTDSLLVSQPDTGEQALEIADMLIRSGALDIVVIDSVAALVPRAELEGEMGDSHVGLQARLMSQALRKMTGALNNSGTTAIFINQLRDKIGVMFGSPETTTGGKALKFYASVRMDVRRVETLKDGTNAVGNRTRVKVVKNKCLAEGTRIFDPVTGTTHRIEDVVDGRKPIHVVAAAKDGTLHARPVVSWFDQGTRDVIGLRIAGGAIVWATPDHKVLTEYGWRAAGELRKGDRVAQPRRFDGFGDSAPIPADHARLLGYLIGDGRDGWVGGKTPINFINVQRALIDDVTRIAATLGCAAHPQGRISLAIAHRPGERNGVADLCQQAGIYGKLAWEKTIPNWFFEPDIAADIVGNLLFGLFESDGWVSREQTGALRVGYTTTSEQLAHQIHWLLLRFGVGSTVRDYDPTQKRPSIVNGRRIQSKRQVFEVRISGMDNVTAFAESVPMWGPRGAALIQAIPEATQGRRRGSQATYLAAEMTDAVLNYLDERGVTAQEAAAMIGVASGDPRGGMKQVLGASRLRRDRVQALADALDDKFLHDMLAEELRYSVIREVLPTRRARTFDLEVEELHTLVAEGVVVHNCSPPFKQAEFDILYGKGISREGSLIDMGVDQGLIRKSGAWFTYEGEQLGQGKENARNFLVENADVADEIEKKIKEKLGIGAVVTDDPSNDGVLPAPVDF
FadD28 binding – inhibitors of FadD28 bisubstrate probe binding, primary screen, biochemical, fluorescence polarization, single point; inhibition, % at 12.5 µM; Mycobacterium tuberculosis FadD28 fatty-acid-AMP ligase; 0.22% of 360,000 active; AID 588549, 2011; in the data active = inhibition above about 8.5%, passing the limit was not always enough
Mtb hypoxia rep – PubChem AID 1159583; 0.1% of 300,000 active; fluorescence inhibition, % (no concentration beside the values); M. tuberculosis hypoxia-regulated fluorescent reporter, fluorescence; in the data active = fluorescence inhibition mostly above about 23%, no sharp cut-off; inactive = mostly below about 17%
Mtb UGM inh – M. tuberculosis UGM enzyme inhibitors, primary screen, biochemical, fluorescence polarization, single point. 0.06% of 320,000 active. inhibition, % at 10 µM. UDP-galactopyranose mutase (Mycobacterium tuberculosis (strain ATCC 25618 / H37Rv)), …. purified UGM, fluorescence polarization probe displacement; in the data active = inhibition above about 10%, passing the limit was not always enough
Rv3671c inh – Rv3671c serine protease inhibitors, primary screen, biochemical, fluorescence polarization, M. tuberculosis H37Rv; inhibition, % at 5.96 µM; P9WHR9; 0.048% of 320,000 active; AID 2606, 2010; in the data active = inhibition above about 38%;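 also: extracellular domain of Rv3671c used as enzyme; 0% = enzyme with DMSO and 100% = no enzyme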
GFP chromo cs – counter-screen: blocks GFP chromophore formation, dose response, counter-screen, biochemical, fluorescence, homogeneous; EC50, µM; shares compounds with RecA intein inh; cell-free GFP chromophore formation; 83% of 2,100 active; call rule not given here
Numbers without * were called inactive; ? = inconclusive; nt = no result shown; ! = not confirmed by another sample.

SMILES	RecA intein inh	FadD28 binding	Mtb hypoxia rep	Mtb UGM inh	Rv3671c inh	GFP chromo cs
COc1ccc(/C(=N/OC(C)=O)c2nccc3cc(OC)c(OC)cc23)cc1OC	30.9*	-1.8	nt	1.7	1.3	>38
CC(C)(C)NC(=O)C(c1ccc(Cl)cc1)N(Cc1ccco1)C(=O)CCl (stereo not given)	69.2*	-2.5	nt	-1.4	4.0	21.9*
O=C(c1nnsc1S(=O)(=O)c1ccc(Cl)cc1)N1CCOCC1	20.9	-0.9	22.7	nt	nt	nt
CCC1=C(OC(=O)N(CC)CC)N2C(=O)OC(=NCC3CC3)[C@]2(C)C2C1=CCC1C(=O)NC(=O)C12 (stereo not given in full)	nt	nt	4.0	nt	nt	nt
CCCn1c(CC)nc([N+](=O)[O-])c1S(=O)(=O)c1ccccc1	46.2*	-0.2	15.2	2.1	-7.5	>38
CCOc1cc(C(c2c(C)[nH][nH]c2=O)c2c(C)[nH][nH]c2=O)cc(Cl)c1O	94.9*	0.6	12.4	0.3	2.4	>38
CN=c1scc(C)n1N=Cc1ccc(O)c(O)c1O	nt	nt	5.0	nt	nt	nt
C#CCOCCOCCOCCNc1nc(N2CCN(C(=O)CCCCCCCCCCNC(=O)[C@@H](CCSC)n3cc(CCO)nn3)CC2)nc(N2CCN(C(=O)CCCCCCCCCCNC(=O)[C@H]([C@@H](C)CC)n3cc(CCCCCN)nn3)CC2)n1	nt	nt	nt	-0.6	-7.8	nt
CC[C@@]12C(=O)N(c3ccc(C)cc3)C(=O)N1C(c1cccc(C)c1)C1C(=O)N(Cc3ccccc3)C(=O)C12 (stereo not given in full)	nt	nt	9.9	nt	nt	nt
COC(=O)COc1c(Cl)cc(C(c2c(C)[nH][nH]c2=O)c2c(C)[nH][nH]c2=O)cc1OC	95.7*	-0.5	6.6	-2.4	nt	0.577*
CN1/C(=C/C(=O)c2nc(S(C)(=O)=O)ncc2Cl)C(C)(C)c2ccccc21	77.1*	-3.1	nt	-1.1	-6.3	6.26*
CCOc1ccc(/C=C2\SC(=S)N(CCC(=O)Nc3ccccc3C(=O)O)C2=O)cc1	36.2*	0.8	2.1	0.1	-8.3	>38
CCc1oc2ccccc2c1C(=O)c1cc(Br)c(O)c(Br)c1	25.5	-5.0	nt	3.6	0.8	18.5*
CC(C)(C)C1C=C(C(=O)NC2CC2)OC(OCc2ccc(CO)cc2)C1 (stereo not given)	nt	nt	11.5	nt	nt	nt
CCOC(=O)C1CCC2(CC1)C(C#N)=C(N)Oc1n[nH]c(C)c12 (stereo not given)	79.0*	-3.3	3.3	2.1	-4.5	>38
N#Cc1c(-c2ccccc2)nc(SCC(=O)N(c2ccccc2)c2ccccc2)[nH]c1=O	15.8	-4.7	-2.7	0.9	-13.6	nt
Cn1cccc1C=NNC(=O)c1cc2ccccc2cc1O	nt	nt	8.6	nt	nt	nt
C#CCOCCOCCOCCNc1nc(N2CCN(C(=O)CCCCCCCCCCNC(=O)C(CCSC)n3cc(CCO)nn3)CC2)nc(N2CCN(C(=O)CCCCCCCCCCNC(=O)C(CCC(=O)O)n3cc(CCCCCN)nn3)CC2)n1 (stereo not given)	nt	nt	2.8	nt	nt	nt
CCN(CC)CCN1C(=O)c2cccc3cc(N)cc(c23)C1=O	45.6*	-0.7	1.9	4.7	-0.4	0.424*
COc1ccc(COC(=O)NN=C(C)CC(=O)Nc2ccc(Cl)cn2)cc1	nt	nt	4.6	nt	nt	nt
CCN1CCN(Cc2ccc(NC(=O)c3ccc(C)c(NC(=O)C(=O)c4c[nH]c5ccccc45)c3)cc2C(F)(F)F)CC1	19.9	55.2*!	14.0	1.1	-73.8	nt
CC1NC(=CC(=O)c2ccccc2)N(O)C1(C)C (stereo not given)	nt	nt	6.3	nt	nt	nt
Cc1ccc(/C=C(\C#N)C(=O)Nc2c(C)cccc2C)s1	0.5	-1.0	8.9	-0.1	-14.6	nt
O=C(O)c1ccc(S(=O)(=O)/N=C2\C=C(Nc3ccccc3F)C(=O)c3ccccc32)cc1	94.4*	?	7.9	0.4	-208.7	0.166*
O=C1C=C(c2ccc3[nH]ccc3c2)CC(c2ccc(Cl)cc2)C1 (stereo not given)	nt	nt	1.3	nt	nt	nt
SMILES	RecA intein inh	FadD28 binding	Mtb hypoxia rep	Mtb UGM inh	Rv3671c inh	GFP chromo cs
Cc1[nH]nc2c1C1(CCOCC1)C(C#N)=C(N)O2	78.5*	-1.8	6.2	1.4	2.0	12.5*
Cc1sc2ncnc(Sc3nnnn3-c3ccccc3)c2c1C	33.8*	-4.9	1.0	-2.2	-4.3	17.8*
O=C1c2ccccc2C(=O)N1CCCc1cn(CC2CCC(C3CCC(Cn4cc(CCCN5C(=O)c6ccccc6C5=O)nn4)O3)O2)nn1 (stereo not given)	nt	nt	2.4	nt	nt	nt
CN1C(=O)/C(=C/c2ccc(-c3ccccc3[N+](=O)[O-])o2)SC1=Nc1ccc(Cl)c(C(=O)O)c1	45.2*	2.0	nt	3.9	-50.1	22.9*
COCC(=O)NCc1ccc2c(c1)cc(C)n2C	nt	-0.4	-3.3	-0.7	-7.9	nt
CC1=NN(c2nc(-c3ccc(Cl)cc3)cs2)C(=O)C1	25.8	?	-60.8	0.9	-5.1	nt
Cn1cccc1C=NNC(=O)C(O)c1ccccc1 (stereo not given)	nt	nt	-2.3	nt	nt	nt
Cc1ccc(C(=O)c2cc(C)sc2N)cc1	-0.3	-0.8	6.4	4.0	1.0	nt
CCCc1[nH]nc2c1C(c1cccc(OC(=O)c3ccco3)c1)C(C#N)=C(N)O2 (stereo not given)	58.9*	-12.2	15.6	2.2	-1.6	17.8*
O=S(=O)(Nc1c(O)ccc2ccccc12)c1ccccc1	93.3*	-2.6	10.5	3.0	-8.2	2.2*
CC1(C)CC(=O)C(C2(O)C(=O)NC(=O)NC2=O)=C(O)C1	95.5*	0.5	4.0	2.1	-131.0	2.52*
Cc1ccccc1OCC(=O)Nc1ccccc1N1CCCCC1	31.8*	-4.4	15.6	1.2	-5.3	>38
CCc1cccc2c(C(=O)CN3C(=O)N(C)C4(CCCCC4)C3=O)c[nH]c12	nt	?	5.1	4.0	-5.0	nt
CC(CC(=O)Nc1cc(C)ccn1)=NNC(=O)c1cccc(C)c1	nt	nt	5.8	nt	nt	nt
CCCc1[nH]nc2c1C(c1cc(OC)cc(OC)c1)C(C#N)=C(N)O2 (stereo not given)	44.4*	-24.4	3.5	1.9	-1.8	3.96*
COC(=O)c1cc([N+](=O)[O-])c(-n2ccnc2)c([N+](=O)[O-])c1	71.2*	0.1	1.6	0.2	5.6	10.9*
CCOC(=O)N1C(=O)[C@](c2ccc(Cl)cc2)(C(C)C)N1C(=O)OCC	34.0*	-18.3	-0.4	-1.3	-0.4	3.5*
COc1cc(C(C(=O)NC2CCCCC2)N(CCN2CCOCC2)C(=O)C2COc3ccccc3O2)cc(OC)c1OC (stereo not given)	46.6*	1.0	7.7	1.8	-2.1	>38

Source: PubChem (several laboratories)
